Records with an inconclusive call do not appear. Activity calls are given as the source filed them. Unless noted, calls come from the whole dose curve; as a rule, active = well fitted curve in the direction sought with a large enough effect in the repeat runs; inconclusive = weak or mixed curves; inactive = no such curve, though single readings can be large; an effect the other way counts as inactive or inconclusive.
target: Nuclear receptor ROR-gamma (Homo sapiens) (UniProt P51449); test: qHTS assay for small molecule antagonists of the retinoid-related orphan receptor gamma (ROR-gamma) signaling pathway (AID 651802; active = well fitted curve in the direction sought with a large enough effect; an effect the other way counts as inactive or inconclusive; note: % is set by controls: 0 for no effect and ±100 for the full control effect; nearly all actives have a fitted effect of over 60% in size); conditions: ROR-gamma antagonist cell reporter assay; series mostly up to 92.2 µM; activity change, negative = inhibition: at the top concentration
Sequence (P51449 whole entry, looked up): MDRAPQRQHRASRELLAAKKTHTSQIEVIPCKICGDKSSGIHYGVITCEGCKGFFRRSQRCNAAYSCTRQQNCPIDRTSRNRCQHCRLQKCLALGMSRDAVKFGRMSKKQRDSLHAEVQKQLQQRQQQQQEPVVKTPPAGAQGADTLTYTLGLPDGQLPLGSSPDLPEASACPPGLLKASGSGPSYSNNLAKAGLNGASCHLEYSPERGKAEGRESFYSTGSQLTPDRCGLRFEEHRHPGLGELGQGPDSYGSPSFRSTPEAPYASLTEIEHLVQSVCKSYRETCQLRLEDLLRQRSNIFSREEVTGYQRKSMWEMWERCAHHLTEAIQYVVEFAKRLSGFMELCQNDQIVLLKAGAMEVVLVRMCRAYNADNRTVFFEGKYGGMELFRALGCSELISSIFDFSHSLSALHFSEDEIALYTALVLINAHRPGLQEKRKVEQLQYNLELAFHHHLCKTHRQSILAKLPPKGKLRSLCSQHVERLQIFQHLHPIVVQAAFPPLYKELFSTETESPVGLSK
Outline: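 CHO cells carrying TET-inducible ROR-gamma and an ROR response element–luciferase reporter were exposed to compound, then induced with doxycycline. After 16hr at 37C, luminescence was read; lower signal indicates antagonism.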

SMILES	activity change, negative = inhibition
CCCCCCC=O	24.8% (inactive)
CCC(C)(C)OC	6.56% (inactive)
CCCCOCCOCCOCCCC	0.151% (inactive)
c1ccc(Nc2ccccc2)cc1	20.1% (inactive)
COC(=O)CS	21.1% (inactive)
Cc1ccco1	27.1% (inactive)
CCCCCCCN	33.6% (inactive)
ClCCl	2.05% (inactive)
CCCCC(=O)N(C)C	12.1% (inactive)
CCNS(=O)(=O)c1ccc(C)cc1	4.05% (inactive)
Cc1ccc(Br)cc1	1.01% (inactive)
C=C(C)OC(C)=O	-7.27% (inactive)
CCCC(Cl)CCCC(Cl)CCC(Cl)CCC(Cl)CCC(Cl)CCCC(Cl)CCC (stereo not given)	-0.422% (inactive)
OC(CCl)CCl	-0.423% (inactive)
CCC=O	-4.47% (inactive)
CCCCN(CCO)CCCC	1.13% (inactive)
CCCCC(C=O)CC (stereo not given)	-3.3% (inactive)
Nc1ccccc1S(=O)(=O)O	55.3% (inactive)
O=C1C=CCCC1	1.6% (inactive)
CCOCCOCC	30.5% (inactive)

SMILES	activity change, negative = inhibition
Cc1ccc(C#N)cc1	14.1% (inactive)
O=C(Cl)c1c(Cl)cccc1Cl	0.165% (inactive)
Cc1ccc(C)o1	13.7% (inactive)
C=CC(=O)OCCCC	21.1% (inactive)
CC(C)C(C)C	13.8% (inactive)
CCCCC(CC)COCC1CO1 (stereo not given)	-6.54% (inactive)
C=C(C)C(N)=O	3.03% (inactive)
CC(=O)Nc1ccc(C)cc1	-27.5% (inactive)
CCCC(C)CO (stereo not given)	41.4% (inactive)
O=[N+]([O-])c1ccc(Cl)cc1Cl	20.7% (inactive)
Cc1ccccc1C(=O)O	-1.17% (inactive)
Cc1ccc2ncccc2c1	7.76% (inactive)
C=C(C)C(=O)OC	22.1% (inactive)
COc1ccc(N)c(C)c1	20.5% (inactive)
Cc1c(N)cccc1[N+](=O)[O-]	-5.97% (inactive)
O=Cc1ccccc1Cl	-18.5% (inactive)
O=C(O)c1cccc(Cl)c1Cl	26.8% (inactive)
O=[N+]([O-])c1c(Cl)cc(Cl)cc1Cl	7.08% (inactive)
C(=C/c1ccccc1)/c1ccccc1	-9.59% (inactive)
Cc1ccc(Cl)cc1N	-1.08% (inactive)

test system: not listed separately; test: qHTS assay for small molecule agonists of the antioxidant response element (ARE) signaling pathway measured by Nrf2-dependant transcriptional activity (AID 720636); conditions: ARE-luc HepG2, Nrf2 luciferase reporter, 16 h; series mostly up to 92.4 µM; activation: at the top concentration; note: % of control where 0% means no effect
Outline: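 ARE-luc HepG2 cells carrying an Nrf2-responsive luciferase reporter were plated in medium with 1% dialyzed FBS, left 6 hr at 37 C to attach, then exposed to compound for 16 hr. Luciferase luminescence was read after ONE-Glo addition.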

SMILES	activation	outcome
CCCCCCC=O	-0.917% (inactive)	
CCC(C)(C)OC	-0.405% (inactive)	
CCCCOCCOCCOCCCC	-0.721% (inactive)	
c1ccc(Nc2ccccc2)cc1		inactive
COC(=O)CS	0.757% (inactive)	
Cc1ccco1	-0.659% (inactive)	
CCCCCCCN	-0.366% (inactive)	
ClCCl	-1.51% (inactive)	
CCCCC(=O)N(C)C	0.11% (inactive)	
CCNS(=O)(=O)c1ccc(C)cc1	-0.727% (inactive)	
Cc1ccc(Br)cc1	-1.47% (inactive)	
C=C(C)OC(C)=O	-1.48% (inactive)	
CCCC(Cl)CCCC(Cl)CCC(Cl)CCC(Cl)CCC(Cl)CCCC(Cl)CCC (stereo not given)	0.983% (inactive)	
OC(CCl)CCl	-0.17% (inactive)	
CCC=O	0.228% (inactive)	
CCCCN(CCO)CCCC	-0.0441% (inactive)	
CCCCC(C=O)CC (stereo not given)	-0.926% (inactive)	
Nc1ccccc1S(=O)(=O)O	-0.625% (inactive)	
O=C1C=CCCC1	-0.802% (inactive)	
CCOCCOCC	-0.0087% (inactive)	

SMILES	activation	outcome
Cc1ccc(C#N)cc1	-0.451% (inactive)	
O=C(Cl)c1c(Cl)cccc1Cl	-1.35% (inactive)	
Cc1ccc(C)o1	0.548% (inactive)	
C=CC(=O)OCCCC	-0.951% (inactive)	
CC(C)C(C)C	0.813% (inactive)	
CCCCC(CC)COCC1CO1 (stereo not given)	-0.0377% (inactive)	
C=C(C)C(N)=O	-0.961% (inactive)	
CC(=O)Nc1ccc(C)cc1	-0.144% (inactive)	
CCCC(C)CO (stereo not given)	-0.439% (inactive)	
O=[N+]([O-])c1ccc(Cl)cc1Cl	-1.44% (inactive)	
Cc1ccccc1C(=O)O	-0.456% (inactive)	
Cc1ccc2ncccc2c1	-0.417% (inactive)	
C=C(C)C(=O)OC	-0.764% (inactive)	
COc1ccc(N)c(C)c1	-0.0573% (inactive)	
Cc1c(N)cccc1[N+](=O)[O-]	0.844% (inactive)	
O=Cc1ccccc1Cl	-1.04% (inactive)	
O=C(O)c1cccc(Cl)c1Cl	-0.137% (inactive)	
O=[N+]([O-])c1c(Cl)cc(Cl)cc1Cl	0.165% (inactive)	
C(=C/c1ccccc1)/c1ccccc1	-0.704% (inactive)	
Cc1ccc(Cl)cc1N	1.78% (inactive)	

test system: not listed separately; test: qHTS assay for small molecule antagonists of the retinoid-related orphan receptor gamma (ROR-gamma) signaling pathway - cell viability counter screen (AID 720652); conditions: RORgamma reporter cell line viability counter screen; series mostly up to 92.2 µM; activity change, negative = cytotoxicity: at the top concentration;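 note: compound exposure lasted 16 hr before ATP read; % is set by controls: 0 for no effect and ±100 for the full control effect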
Outline: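 Counter screen in CHO cells carrying TET-inducible ROR-gamma and an ROR response element-luciferase reporter; cells plated 5 hr, compound pinned, doxycycline added, then 16 hr at 37 C. Viability read as intracellular ATP by CellTiter-Glo luminescence.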

SMILES	activity change, negative = cytotoxicity
CCCCCCC=O	-4.67% (inactive)
CCC(C)(C)OC	1.22% (inactive)
CCCCOCCOCCOCCCC	-4.56% (inactive)
c1ccc(Nc2ccccc2)cc1	9.78% (inactive)
COC(=O)CS	-2.64% (inactive)
Cc1ccco1	4.39% (inactive)
CCCCCCCN	-5.1% (inactive)
ClCCl	9.28% (inactive)
CCCCC(=O)N(C)C	2% (inactive)
CCNS(=O)(=O)c1ccc(C)cc1	-2.2% (inactive)
Cc1ccc(Br)cc1	13.7% (inactive)
C=C(C)OC(C)=O	5.98% (inactive)
CCCC(Cl)CCCC(Cl)CCC(Cl)CCC(Cl)CCC(Cl)CCCC(Cl)CCC (stereo not given)	-7.32% (inactive)
OC(CCl)CCl	-11.6% (inactive)
CCC=O	-1.41% (inactive)
CCCCN(CCO)CCCC	-18.1% (inactive)
CCCCC(C=O)CC (stereo not given)	10.7% (inactive)
Nc1ccccc1S(=O)(=O)O	11.4% (inactive)
O=C1C=CCCC1	8.34% (inactive)
CCOCCOCC	9.08% (inactive)

SMILES	activity change, negative = cytotoxicity
Cc1ccc(C#N)cc1	-3.53% (inactive)
O=C(Cl)c1c(Cl)cccc1Cl	5.63% (inactive)
Cc1ccc(C)o1	2.12% (inactive)
C=CC(=O)OCCCC	3.45% (inactive)
CC(C)C(C)C	6.88% (inactive)
CCCCC(CC)COCC1CO1 (stereo not given)	7.54% (inactive)
C=C(C)C(N)=O	9.07% (inactive)
CC(=O)Nc1ccc(C)cc1	-2.56% (inactive)
CCCC(C)CO (stereo not given)	3.32% (inactive)
O=[N+]([O-])c1ccc(Cl)cc1Cl	-1.99% (inactive)
Cc1ccccc1C(=O)O	12.7% (inactive)
Cc1ccc2ncccc2c1	2.81% (inactive)
C=C(C)C(=O)OC	14.9% (inactive)
COc1ccc(N)c(C)c1	3.19% (inactive)
Cc1c(N)cccc1[N+](=O)[O-]	-12% (inactive)
O=Cc1ccccc1Cl	7.62% (inactive)
O=C(O)c1cccc(Cl)c1Cl	-13.4% (inactive)
O=[N+]([O-])c1c(Cl)cc(Cl)cc1Cl	8.2% (inactive)
C(=C/c1ccccc1)/c1ccccc1	10.7% (inactive)
Cc1ccc(Cl)cc1N	-10.8% (inactive)
